Results from PubChem BioAssay.
Active and inactive are the calls of the source. Unless noted, the rule behind the calls is not given here.

Experiments:
[1] = anti-His antibody binders, primary screen, artefact control for SMM control protein annotation, biochemical, small-molecule microarray, 635 nm fluorescence (AID 1128); settings: anti-His Alexa647 antibody binding, higher = more signal;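 note: score merges feature fluorescence with signal-to-noise for each printed compound spot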
[2] = system: Human papillomavirus type 1a E7 protein (residues 1-88); assay: HPV1a E7 small-molecule binders, primary screen, biochemical, small-molecule microarray, residues 1-88, 635 nm (AID 1129); settings: small-molecule microarray binding, fluorescence 635 nm; higher = more signal
[3] = target: Focal adhesion kinase 1 (Homo sapiens) (UniProt Q05397); assay: small-molecule microarray binders of FAK, primary screen, biochemical, 635/667 nm fluorescence, BSA, DTT (AID 1130); settings: PTK2 binding, 635 nm fluorescence, higher = more signal;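 note: composite of spot emission at 667 nm and signal to noise over triplicate slides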
[4] = system: Fibrinogen (Alexa647-labelled); assay: fibrinogen binders on compound microarrays, profiling panel, artefact control for SMM control-protein annotation, biochemical, small-molecule microarray, 635/667 nm fluorescence (AID 1131); settings: fibrinogen-A647 binding fluorescence, higher = more signal;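 note: z-score merges 667 nm fluorescence with per-spot signal-to-noise over triplicate slides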
[5] = target: Follistatin (Homo sapiens) (UniProt P19883); assay: follistatin binders on small-molecule microarrays, primary screen, biochemical, small-molecule microarray, 635/667 nm fluorescence (AID 1132); settings: FST binding, 635 nm fluorescence, higher = more signal
[6] = target: Fibroblast growth factor 2 (Homo sapiens) (UniProt P09038); assay: FGF2 binders on small-molecule microarrays, primary screen, biochemical, small-molecule microarray, 635/667 nm fluorescence (AID 1133); settings: small-molecule microarray binding, FGF2, fluorescence 635/667; higher = more signal
[7] = mitochondrial membrane potential change in A549 cells, profiling panel, cell-based, JC-1 fluorescence, basal, 24 h, 100 nL (AID 1138); settings: higher = more signal;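 note: A549 lung adenocarcinoma cells under basal conditions with no added stimulus; test concentration not given here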
Lefty1 = Lefty1 binders on small-molecule microarrays, primary screen, biochemical, small-molecule microarray, 635/667 nm fluorescence (AID 1139); settings: small-molecule microarray binding, fluorescence 635/667; higher = more signal
[8] = system: wheat germ agglutinin (Triticum aestivum), Alexa647-labelled; assay: wheat germ agglutinin binders on compound microarrays, profiling panel, artefact control for SMM control-protein annotation, biochemical, small-molecule microarray, 635/667 nm fluorescence (AID 1140); settings: WGA-A647 binding, 635 nm fluorescence, higher = more signal;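 note: score merges 667 nm feature emission with signal to noise over triplicate slides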
[9] = target: Luciferin 4-monooxygenase (Photinus pyralis) (UniProt P08659); assay: firefly luciferase enzyme inhibitors, primary screen, biochemical, luminescence, purified enzyme, 2006 set (AID 1141); settings: SteadyGlo luminescence, 30 min, higher = more signal, called active from +8 up or from −8 down;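 note: cell-free assay with purified firefly luciferase at 100 ng per well in PBS; test concentration not given here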
[10] = system: Wnt5a (protein binding on small-molecule microarray); assay: Wnt5a binders on small-molecule microarray, primary screen, biophysical, 635/667 nm fluorescence (AID 1142); settings: 635 nm fluorescence, higher = more signal;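 note: fluorescence read at 667 nm with signal to noise per printed feature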
[11] = cell viability in Huh7 cells, primary screen, cytotoxicity control for HCV replication inhibitor project, CellTiter-Glo luminescence, basal, 48 h (AID 1143); settings: Huh7 HCV replicon, higher = more signal, called active from +8 up or from −8 down;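 note: Huh7 hepatoma cells carrying a hepatitis C replication reporter with no stimulus; test concentration not given here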
[12] = P. aeruginosa biofilm formation inhibitors, primary screen, PAO1 strain, BacTiter-Glo luminescence, LB-PBS (AID 1144); settings: 12 h, higher = more signal
[13] = CREB reporter modulators without forskolin, primary screen, cell-based, PC12, CRE-LacZ reporter, unstimulated (AID 1145); settings: no forskolin, luminescence, 4.5 h, higher = more signal, called active from +8 up or from −8 down
[14] = CREB reporter modulators under forskolin, primary screen, cell-based, PC12, CRE-LacZ reporter, forskolin-stimulated (AID 1146); settings: luminescence, 4.5 h, higher = more signal, called active from +8 up or from −8 down;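 note: PC12 cells with 6xCRE LacZ reporter stimulated by forskolin 10 µM; beta-galactosidase reporter signal reflecting CREB driven transcription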
[15] = target: Streptavidin (Streptomyces avidinii) (UniProt P22629); assay: streptavidin binders on small-molecule microarray, primary screen, artefact control for SMM compound annotation, biophysical, 635/667 nm fluorescence (AID 1147); settings: streptavidin binding, higher = more signal;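 note: signal reflects streptavidin binding to arrayed compounds as a control protein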
[16] = small-molecule binders of probe aInhba, primary screen, biochemical, small-molecule microarray, 635/667 nm fluorescence (AID 1148); settings: higher = more signal;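 note: score merges 667nm spot fluorescence with signal-to-noise for antibody binding to printed compounds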
Torsin-1A (Homo sapiens) [17] = target: Torsin-1A (Homo sapiens) (UniProt O14656); assay: torsin A binders from cell lysate, primary screen, small-molecule microarray, wild-type, 635/667 nm (AID 1149); settings: COS7 hTOR1A-WT lysate, 635 nm fluorescence, higher = more signal
Torsin-1A (Homo sapiens) [18] = target: Torsin-1A (Homo sapiens) (UniProt O14656); assay: small-molecule binders of mutant TOR1A in lysate, primary screen, cell lysate, small-molecule microarray, COS7 lysate, 635/667 nm fluorescence (AID 1150); settings: COS7 hTOR1A mutant lysate, 635 nm fluorescence, higher = more signal;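 note: score pools 667 nm emission and signal to noise measuring lysate protein binding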
[19] = system: Sonic hedgehog protein (Shh); assay: small-molecule binders of Shh protein, primary screen, biochemical, small-molecule microarray, 635/667 nm fluorescence (AID 1151); settings: small-molecule microarray binding, 635 nm fluorescence; higher = more signal;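 note: Shh protein binding to compounds spotted on small-molecule microarray slides; score combines spot fluorescence intensity with signal-to-noise across triplicate slides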

Chain of Torsin-1A (Homo sapiens) (O14656 whole entry, looked up): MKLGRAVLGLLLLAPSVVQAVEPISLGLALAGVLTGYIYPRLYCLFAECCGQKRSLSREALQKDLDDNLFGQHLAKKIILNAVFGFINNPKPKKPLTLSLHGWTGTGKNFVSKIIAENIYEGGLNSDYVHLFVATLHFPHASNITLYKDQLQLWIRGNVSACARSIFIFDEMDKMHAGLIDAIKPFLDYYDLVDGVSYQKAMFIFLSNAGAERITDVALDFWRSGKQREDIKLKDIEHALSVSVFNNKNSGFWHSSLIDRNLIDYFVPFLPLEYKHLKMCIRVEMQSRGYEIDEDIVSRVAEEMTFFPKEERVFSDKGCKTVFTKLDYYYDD
Chain of Focal adhesion kinase 1 (Homo sapiens) (Q05397 whole entry, looked up): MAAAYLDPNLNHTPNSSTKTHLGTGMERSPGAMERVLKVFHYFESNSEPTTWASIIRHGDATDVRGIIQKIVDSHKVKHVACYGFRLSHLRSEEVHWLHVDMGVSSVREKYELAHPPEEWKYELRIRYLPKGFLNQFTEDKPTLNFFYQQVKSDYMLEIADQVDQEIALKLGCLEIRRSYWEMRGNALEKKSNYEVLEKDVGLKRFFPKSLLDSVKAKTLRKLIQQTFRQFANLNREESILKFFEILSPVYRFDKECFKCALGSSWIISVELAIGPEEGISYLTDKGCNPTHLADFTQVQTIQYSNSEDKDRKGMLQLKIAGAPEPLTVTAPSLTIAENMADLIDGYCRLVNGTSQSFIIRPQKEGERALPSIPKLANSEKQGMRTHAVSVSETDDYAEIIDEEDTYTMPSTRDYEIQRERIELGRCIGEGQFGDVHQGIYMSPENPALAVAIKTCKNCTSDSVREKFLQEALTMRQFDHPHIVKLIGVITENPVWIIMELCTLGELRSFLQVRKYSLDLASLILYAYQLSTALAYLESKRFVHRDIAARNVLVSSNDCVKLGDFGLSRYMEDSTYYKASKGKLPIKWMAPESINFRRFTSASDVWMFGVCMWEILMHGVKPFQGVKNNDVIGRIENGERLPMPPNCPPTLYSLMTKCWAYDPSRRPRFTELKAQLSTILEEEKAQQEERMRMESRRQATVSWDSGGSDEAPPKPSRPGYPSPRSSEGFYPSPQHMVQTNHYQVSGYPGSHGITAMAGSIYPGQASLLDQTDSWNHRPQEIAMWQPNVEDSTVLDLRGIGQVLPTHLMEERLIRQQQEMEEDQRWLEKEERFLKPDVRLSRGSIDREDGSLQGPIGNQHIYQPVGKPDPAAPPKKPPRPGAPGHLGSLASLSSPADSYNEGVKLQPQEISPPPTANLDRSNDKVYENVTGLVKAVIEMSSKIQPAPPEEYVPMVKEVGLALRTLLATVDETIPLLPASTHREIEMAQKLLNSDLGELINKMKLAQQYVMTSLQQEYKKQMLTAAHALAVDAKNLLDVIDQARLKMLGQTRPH
Chain of Streptavidin (Streptomyces avidinii) (P22629 whole entry, looked up): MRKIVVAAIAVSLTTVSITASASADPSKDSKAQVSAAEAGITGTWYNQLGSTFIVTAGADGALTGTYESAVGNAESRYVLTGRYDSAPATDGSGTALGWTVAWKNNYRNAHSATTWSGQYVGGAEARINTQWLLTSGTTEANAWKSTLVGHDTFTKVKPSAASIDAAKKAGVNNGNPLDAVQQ
Chain of Fibroblast growth factor 2 (Homo sapiens) (P09038 whole entry, looked up): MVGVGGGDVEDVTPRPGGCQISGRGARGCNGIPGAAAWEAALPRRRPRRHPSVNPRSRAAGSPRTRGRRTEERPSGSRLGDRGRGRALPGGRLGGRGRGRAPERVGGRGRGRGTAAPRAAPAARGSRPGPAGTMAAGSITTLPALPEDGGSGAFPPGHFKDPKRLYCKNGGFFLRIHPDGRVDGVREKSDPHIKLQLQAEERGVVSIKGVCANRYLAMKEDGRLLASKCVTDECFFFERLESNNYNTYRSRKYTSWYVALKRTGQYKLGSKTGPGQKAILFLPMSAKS
Chain of Follistatin (Homo sapiens) (P19883 whole entry, looked up): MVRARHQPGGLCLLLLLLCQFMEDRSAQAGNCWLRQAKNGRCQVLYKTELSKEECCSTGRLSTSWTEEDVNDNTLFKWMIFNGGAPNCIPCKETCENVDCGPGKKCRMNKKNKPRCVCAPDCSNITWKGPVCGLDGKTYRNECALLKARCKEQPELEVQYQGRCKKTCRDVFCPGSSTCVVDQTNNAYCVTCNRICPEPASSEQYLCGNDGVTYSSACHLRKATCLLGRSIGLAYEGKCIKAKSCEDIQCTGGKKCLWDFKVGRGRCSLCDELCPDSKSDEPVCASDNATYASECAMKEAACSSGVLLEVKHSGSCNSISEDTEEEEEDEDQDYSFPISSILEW
Chain of Luciferin 4-monooxygenase (Photinus pyralis) (P08659 whole entry, looked up): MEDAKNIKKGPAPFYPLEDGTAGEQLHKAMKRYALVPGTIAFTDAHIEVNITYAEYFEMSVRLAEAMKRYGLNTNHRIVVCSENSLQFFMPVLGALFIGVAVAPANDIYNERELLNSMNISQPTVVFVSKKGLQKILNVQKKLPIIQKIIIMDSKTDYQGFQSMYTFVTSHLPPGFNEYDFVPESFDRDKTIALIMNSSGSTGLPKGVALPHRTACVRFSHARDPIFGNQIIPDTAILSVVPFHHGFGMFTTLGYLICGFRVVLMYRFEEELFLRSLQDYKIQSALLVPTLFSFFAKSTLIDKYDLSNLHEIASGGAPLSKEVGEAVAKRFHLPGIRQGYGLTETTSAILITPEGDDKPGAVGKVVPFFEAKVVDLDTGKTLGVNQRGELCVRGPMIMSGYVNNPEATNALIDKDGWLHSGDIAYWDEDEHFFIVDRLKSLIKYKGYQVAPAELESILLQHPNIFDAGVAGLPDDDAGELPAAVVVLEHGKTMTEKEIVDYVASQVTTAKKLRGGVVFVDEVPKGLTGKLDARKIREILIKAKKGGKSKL

Row | Structure (SMILES) | composite z-score [1] | composite z-score [2] | composite z-score [3] | composite z-score [4] | composite z-score [5] | composite z-score [6] | z-score [7] | composite z-score (Lefty1) | composite z-score [8] | z-score [9] | composite z-score [10] | z-score [11] | z-score [12] | z-score [13] | z-score [14] | composite z-score [15] | composite z-score [16] | composite z-score (Torsin-1A (Homo sapiens) [17]) | composite z-score (Torsin-1A (Homo sapiens) [18]) | composite z-score [19]
1 | CN(C)CCCNC(=O)[C@@]1(Cc2ccccc2I)c2ccccc2C(=O)N(Cc2ccccc2)[C@H]1c1ccc(CO)cc1 | 1.88 | 1.26 | 0.658 | 0.512 | 1.28 | 1.58 | 0.893 | 0.239 | -0.0325 | 0.936 (inactive) | 0.652 | -5.58 (inactive) | 0.113 (inactive) | 0.351 (inactive) | 2.56 (inactive) | -0.203 | -0.471 | 0.0857 | 0.325 | 1.41
2 | CN(C)CCCNC(=O)[C@@H]1c2ccccc2C(=O)N(C2Cc3ccccc3C2)[C@H]1c1ccc(CO)cc1 | 0.0265 | 1.11 | 0.726 | 0.784 | 0.27 | -0.139 | 2.07 | -0.199 | 0.164 | -0.825 (inactive) | -0.128 | -0.701 (inactive) | 0.491 (inactive) | -0.502 (inactive) | -1.14 (inactive) | 0.359 | 0.217 | 0.798 | 0.802 | 0.318
3 | COCCOC(=O)N1C(=O)[C@@]2(c3ccccc31)[C@H](c1ccc(OCCO)cc1)N1[C@H](c3ccccc3)[C@H](c3ccccc3)OC(=O)[C@H]1[C@@H]2C(=O)N1CCN(c2ncccn2)CC1 | 0.46 | 1.2 | 0.929 | 0.869 | 1.43 | 1.69 | -1.03 | 1.37 | 1.04 | -0.135 (inactive) | 0.453 | -2 (inactive) | -0.266 (inactive) | 0.22 (inactive) | 4.01 (inactive) | 0.826 | 0.134 | 0.819 | 0.794 | 1.86
4 | CCOC(=O)C[C@H]1[C@H](OC(=O)c2ccc(-c3ccccc3)cc2)[C@@H](NC(=O)c2ccc3ccccc3c2)c2cc(OCCCO)ccc2N1C(=O)c1ccccc1 | 0.137 | 1.05 | 0.19 | 0.118 | 0.0533 | 0.831 | 0.257 | 0.669 | 0.3 | 0.61 (inactive) | 0.247 | -0.433 (inactive) | 0.0625 (inactive) | 0.544 (inactive) | 1.09 (inactive) | 0.114 | 0.0497 | 0.742 | 0.988 | 0.27
5 | N#Cc1ccc(C(O)C2C=CC3C(=O)NC(=O)C3N2Nc2ccccn2)cc1 (stereo not given) | 0.782 | 0.615 | -0.205 | 0.861 | 0.286 | -0.126 | 1.36 | -0.157 | 0.144 | -1.25 (inactive) | -0.0926 | -0.0103 (inactive) | -1.11 (inactive) | 0.243 (inactive) | -0.345 (inactive) | 0.126 | -0.0427 | 0.166 | 0.241 | -0.301
